Here are results for 18 compounds from PubChem BioAssay (EPA / NIEHS).

Active and inactive are the calls of the source. The calls were made as follows: active = hit-call score of the fitted dose curve at least 0.9, where 1 is the maximum; inactive = score below 0.9.

Details in all cases: mRNA level, 48 h; actives raise or lower the signal
Read-out in experiment [1]: NAD(P)H dehydrogenase [quinone] 1 (NQO1), NQO1 (gene 1728)
Description: LTEA_HepaRG_NQO1: Life Technologies and Expression Analysis (LTEA) Assay for NAD(P)H dehydrogenase [quinone] 1 (NQO1) using HepaRG (AID 2283526). Put shortly: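 Differentiated HepaRG cells, plated 48 h and then switched to serum-free induction medium, were exposed in duplicate for 48 h to 8-point half-log concentrations up to 100 uM in 0.5% DMSO. mRNA measured by qRT-PCR, normalized to ACTB, GAPDH, POLR2A; bidirectional fit versus DMSO.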

Read-out in experiment [2]: Nuclear factor erythroid 2-related factor 2 (Homo sapiens) (UniProt Q16236)
Description: LTEA_HepaRG_NFE2L2: Life Technologies and Expression Analysis (LTEA) Assay for Nuclear factor erythroid 2-related factor 2 (NFE2L2) Transcription Factor using HepaRG (AID 2283527).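 As to outcome: TaqMan qRT-PCR transcript level normalised to ACTB GAPDH and POLR2A housekeeping genes.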 The gist of the method:
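Differentiated human HepaRG cells in serum-free induction medium were exposed for 48 h to eight concentrations (top 100 uM, half-log dilutions, 0.5% DMSO), in duplicate. NFE2L2 mRNA was quantified by TaqMan qRT-PCR, normalized to ACTB, GAPDH and POLR2A, with bidirectional fitting versus DMSO.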

Read-out in experiment [3]: succinate dehydrogenase complex iron sulfur subunit B (SDHB), SDHB (gene 6390)
Put plainly: LTEA_HepaRG_SDHB: Life Technologies and Expression Analysis (LTEA) Assay for succinate dehydrogenase complex iron sulfur subunit B (SDHB) using HepaRG (AID 2283528). The gist of the method:
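HepaRG cells (~100,000/well, plated 48 h) exposed in duplicate for 48 h in serum-free induction medium to 8-point half-log series from 100 uM in 0.5% DMSO; mRNA by qRT-PCR normalised to ACTB, GAPDH, POLR2A; bidirectional fit versus DMSO.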

Read-out in experiment [4]: Signal transducer and activator of transcription 3 (Homo sapiens) (UniProt P40763)
Put plainly: LTEA_HepaRG_STAT3: Life Technologies and Expression Analysis (LTEA) Assay for Signal transducer and activator of transcription (STAT3) using HepaRG (AID 2283529). The gist of the method: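 Differentiated human HepaRG cells in serum-free induction medium were exposed in duplicate for 48 h to eight half-log concentrations up to 100 uM in 0.5% DMSO. STAT3 mRNA was quantified by TaqMan qRT-PCR, normalized to ACTB, GAPDH and POLR2A, and fitted bidirectionally against DMSO.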

Read-out in experiment [5]: solute carrier (SLCO1B1), SLCO1B1 (gene 10599)
Put plainly: LTEA_HepaRG_SLCO1B1: Life Technologies and Expression Analysis (LTEA) Assay for solute carrier (SLCO1B1) using HepaRG (AID 2283530). The gist of the method:
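Human HepaRG cultures treated for 48 h with an eight-concentration half-log series topping at 100 uM; SLCO1B1 measured by qRT-PCR and fitted bidirectionally relative to DMSO.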

Read-out in experiment [6]: sulfotransferase 2A1 (SULT2A1), SULT2A1 (gene 6822)
Description: LTEA_HepaRG_SULT2A1: Life Technologies and Expression Analysis (LTEA) Assay for sulfotransferase 2A1 (SULT2A1) using HepaRG (AID 2283531). Put shortly: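 Gene-expression endpoint in a human liver cell line: SULT2A1 mRNA change after 48 h chemical treatment, curves fitted in both directions relative to 0.5% DMSO vehicle. Concentrations spanned eight half-log steps from 100 uM.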

Read-out in experiment [7]: Transforming Growth Factor (TGFA), TGFA (gene 7039)
Description: LTEA_HepaRG_TGFA: Life Technologies and Expression Analysis (LTEA) Assay for Transforming Growth Factor (TGFA) using HepaRG (AID 2283532). The gist of the method: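 Differentiated human HepaRG cells, plated 48 h then switched to serum-free induction medium, were exposed in duplicate for 48 h to 8-point half-log series from 100 uM in 0.5% DMSO. TGFA mRNA measured by qRT-PCR, normalized to ACTB/GAPDH/POLR2A, bidirectional fit versus DMSO.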

Read-out in experiment [8]: Transforming Growth Factor (TGFB1), TGFB1 (gene 7040)
Put plainly: LTEA_HepaRG_TGFB1: Life Technologies and Expression Analysis (LTEA) Assay for Transforming Growth Factor (TGFB1) Transporter using HepaRG (AID 2283533). Put shortly: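 Eight-point concentration-response (max 100 uM, half-log) in HepaRG under serum-free induction conditions, 48 h. TGFB1 mRNA by qRT-PCR, housekeeping-normalized.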

Read-out in the next experiment: TIMP1, TIMP1 (gene 7076)
Put plainly: LTEA_HepaRG_TIMP1: Life Technologies and Expression Analysis (LTEA) Assay for TIMP1 using HepaRG (AID 2283534). The gist of the method:
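TIMP1 induction or repression in HepaRG cells after 48 h chemical exposure (eight concentrations, highest 100 uM), assessed by normalized qRT-PCR with bidirectional fitting to DMSO controls.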

Read-out in experiment [9]: Tumor necrosis factor receptor 1 (TNFRSF1A), TNFRSF1A (gene 7132)
Put plainly: LTEA_HepaRG_TNFRSF1A: Life Technologies and Expression Analysis (LTEA) Assay for Tumor necrosis factor receptor 1 (TNFRSF1A) using HepaRG (AID 2283535). The gist of the method: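 Assay uses 48 h chemical treatment of differentiated HepaRG monolayers, tested in duplicate at eight concentrations from 100 uM downward in 0.5% DMSO. mRNA is normalized to ACTB, GAPDH and POLR2A, with induction or suppression fitted relative to vehicle.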

Chain of Nuclear factor erythroid 2-related factor 2 (Homo sapiens) (Q16236 whole entry, looked up): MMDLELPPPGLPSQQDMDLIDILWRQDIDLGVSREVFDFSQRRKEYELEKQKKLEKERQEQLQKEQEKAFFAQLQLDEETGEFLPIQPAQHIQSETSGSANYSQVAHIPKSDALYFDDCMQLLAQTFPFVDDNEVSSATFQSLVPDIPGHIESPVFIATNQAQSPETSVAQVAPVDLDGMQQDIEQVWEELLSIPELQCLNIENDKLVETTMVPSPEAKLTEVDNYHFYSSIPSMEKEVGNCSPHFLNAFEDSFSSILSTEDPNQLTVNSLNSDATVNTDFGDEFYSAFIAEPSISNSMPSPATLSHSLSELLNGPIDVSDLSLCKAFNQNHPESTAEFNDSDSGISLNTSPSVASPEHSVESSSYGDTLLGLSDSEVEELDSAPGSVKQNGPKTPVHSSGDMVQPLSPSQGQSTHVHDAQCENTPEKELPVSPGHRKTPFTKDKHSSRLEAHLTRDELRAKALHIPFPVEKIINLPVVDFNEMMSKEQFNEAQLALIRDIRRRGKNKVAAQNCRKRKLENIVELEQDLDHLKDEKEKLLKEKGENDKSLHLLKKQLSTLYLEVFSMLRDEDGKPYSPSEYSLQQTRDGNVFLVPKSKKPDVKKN
Chain of Signal transducer and activator of transcription 3 (Homo sapiens) (P40763 whole entry, looked up): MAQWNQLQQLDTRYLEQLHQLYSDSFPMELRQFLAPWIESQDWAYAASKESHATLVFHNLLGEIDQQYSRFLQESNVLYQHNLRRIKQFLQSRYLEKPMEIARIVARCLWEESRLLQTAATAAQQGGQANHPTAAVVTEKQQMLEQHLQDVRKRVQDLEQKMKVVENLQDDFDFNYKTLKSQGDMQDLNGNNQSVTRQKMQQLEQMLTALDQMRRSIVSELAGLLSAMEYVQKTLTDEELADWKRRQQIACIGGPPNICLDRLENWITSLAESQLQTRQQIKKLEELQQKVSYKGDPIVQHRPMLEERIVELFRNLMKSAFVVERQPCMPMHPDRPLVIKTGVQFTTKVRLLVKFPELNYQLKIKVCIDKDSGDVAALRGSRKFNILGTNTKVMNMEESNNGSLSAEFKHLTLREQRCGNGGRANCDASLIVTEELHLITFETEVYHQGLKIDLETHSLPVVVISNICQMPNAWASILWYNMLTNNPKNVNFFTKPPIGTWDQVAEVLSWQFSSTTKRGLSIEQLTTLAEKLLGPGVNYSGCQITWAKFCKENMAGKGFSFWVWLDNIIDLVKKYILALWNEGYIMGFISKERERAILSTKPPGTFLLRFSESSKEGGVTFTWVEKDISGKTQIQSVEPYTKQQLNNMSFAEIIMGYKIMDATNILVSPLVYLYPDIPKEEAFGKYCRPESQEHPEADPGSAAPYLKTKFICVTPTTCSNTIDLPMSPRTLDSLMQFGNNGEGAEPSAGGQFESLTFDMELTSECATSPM

With `O=C(NO)C1(NS(=O)(=O)c2ccc(Oc3ccc(F)cc3)cc2)CCOCC1`, the compound was called inactive in experiment [1], in experiment [2], in experiment [3], in experiment [4], in experiment [5] and in experiment [6]. The outcome in experiment [7] was “inactive”; in [8] it was “inactive”; with TIMP1, TIMP1 (gene 7076), “inactive”; in experiment [9] it was “inactive”.

In the case of `CC(C)c1nnc2ccc(-c3ocnc3-c3cc(F)ccc3F)cn12`, the outcome is “inactive” in [1]; “inactive” in experiment [3]; “inactive” in [4]; “inactive” in [7]; “inactive” in [8]; “inactive” with TIMP1, TIMP1 (gene 7076). Further, the compound was classed as inactive in experiment [9]. Also, the figures for the AC50 in experiment [5] and in [6] were 50 µM (active) and 94 µM (active), respectively.

As for `C[C@@H](Oc1ccc(CNC(=O)c2cccnc2Oc2ccc3c(c2)OCO3)c(F)c1)C(=O)O`, the compound was classed as inactive in experiment [1], in [2], in [3], in [4], in [5] and in experiment [6]. The outcome is “inactive” in experiment [7]; “inactive” in experiment [8]; “inactive” in the experiment with TIMP1, TIMP1 (gene 7076); “inactive” in [9].

In the case of `CCCCOC(=O)c1ccccc1`, the call in [1], in [2], in experiment [3], in experiment [4], in experiment [5] and in [6] was inactive. The outcome in experiment [7] was “inactive”; in experiment [8], “inactive”; in the experiment with TIMP1, TIMP1 (gene 7076), “inactive”; in [9], “inactive”.

Turning to `CCCOc1ccc(S(=O)(=O)N2CCN(CC)CC2)cc1-c1nc2c(CC)n(Cc3ccccn3)nc2c(=O)[nH]1`, the outcome in experiment [1] is “inactive”; in experiment [3] it was “inactive”; in experiment [4], “inactive”; in experiment [7], “inactive”; with TIMP1, TIMP1 (gene 7076), “inactive”; in experiment [9] it was “inactive”. In addition, the AC50 in experiment [2] was 25 µM (active); in [5], 50 µM (active); in [6] it was 18.1 µM (active); in [8], 26.3 µM (active).

Regarding `Cc1ccc(S(=O)(=O)NC(=O)NN2CCCCCC2)cc1`, the compound was classed as inactive in experiment [1], in [2], in [3], in experiment [4], in [5] and in experiment [6]. The outcome in [7] is “inactive”; in experiment [8], “inactive”; with TIMP1, TIMP1 (gene 7076), “inactive”; in experiment [9], “inactive”.

On to `CCCCCCCC1CCC(=O)O1` (stereo unspecified), for which the result in experiment [1], in experiment [3], in [4], in [5], in experiment [6] and in [7] was inactive. For the same compound, the outcome in [8] is “inactive”; in the experiment with TIMP1, TIMP1 (gene 7076) it was “inactive”; in experiment [9], “inactive”.

As to `OC[C@H]1O[C@@](CO)(O[C@H]2O[C@H](CO)[C@@H](O)[C@H](O)[C@H]2O)[C@@H](O)[C@@H]1O`, the result in [1], in [2], in experiment [3], in experiment [4], in [5] and in experiment [6] was inactive. Also, the outcome was “inactive” in experiment [7]; “inactive” in [8]; “inactive” in the experiment with TIMP1, TIMP1 (gene 7076); “inactive” in experiment [9].

As to `OCC(CO)(CO)CO`, the call in experiment [1], in [2], in experiment [4], in experiment [5], in experiment [6] and in experiment [7] was inactive. Besides, the outcome in experiment [8] was “inactive”; in the experiment with TIMP1, TIMP1 (gene 7076) it was “inactive”; in experiment [9], “inactive”.

Regarding `Cc1nc(-c2ccccn2)ncc1C(=O)Nn1cc(C)c2cc(F)ccc21`, the call in experiment [1], in [2], in experiment [3], in [4], in experiment [5] and in [6] was inactive. Also, the outcome is “inactive” in experiment [7]; “inactive” in experiment [8]; “inactive” in the experiment with TIMP1, TIMP1 (gene 7076); “inactive” in [9].

Regarding `CC1(C)C(=O)N(Cl)C(=O)N1Cl`, the compound was called inactive in experiment [1], in [2], in [3], in [4], in [5] and in experiment [6]. The outcome in [7] was “inactive”; in experiment [8] it was “inactive”; with TIMP1, TIMP1 (gene 7076), “inactive”; in [9], “inactive”.

As for `C[C@]12C=CC(=O)C=C1CC[C@H]1[C@@H]3C[C@@H](O)[C@](O)(C(=O)CO)[C@@]3(C)C[C@H](O)[C@@]12F`, the call in [1], in [2], in [3], in [4], in experiment [5] and in experiment [6] was inactive. For the same compound, the outcome in [7] is “inactive”; in experiment [8], “inactive”; with TIMP1, TIMP1 (gene 7076), “inactive”; in experiment [9], “inactive”.

Consider `CC(C)C(=O)Nc1ccc([N+](=O)[O-])c(C(F)(F)F)c1`, for which the half-maximal activity concentration (AC50) in experiment [1] was 50 µM (active); in experiment [2] it was 50 µM (active); in experiment [5], 63.6 µM (active); in experiment [6] it was 79.6 µM (active); in experiment [7] it was 82.3 µM (active); with TIMP1, TIMP1 (gene 7076) it was 28.7 µM (active). Moreover, the compound was called inactive in [3], in [4], in experiment [8] and in experiment [9].

Consider `O=S1(=O)CCCO1`, for which the outcome in [1], in experiment [2], in experiment [3], in [4], in experiment [5] and in [6] was inactive. Moreover, the outcome in experiment [7] is “inactive”; in experiment [8], “inactive”; with TIMP1, TIMP1 (gene 7076), “inactive”; in experiment [9], “inactive”.

Take `O=c1[nH]cnc2c1ncn2[C@H]1CC[C@@H](CO)O1`: the result in experiment [1], in [2], in [3], in experiment [4], in experiment [5] and in experiment [6] was inactive. In addition, the outcome in experiment [7] was “inactive”; in [8] it was “inactive”; with TIMP1, TIMP1 (gene 7076), “inactive”; in experiment [9] it was “inactive”.

On to `O=C1CN(N=Cc2ccc([N+](=O)[O-])o2)C(=O)N1`, for which the call in experiment [1], in experiment [4], in experiment [5], in experiment [6], in [7] and in experiment [8] was inactive. In addition, the outcome was “inactive” in the experiment with TIMP1, TIMP1 (gene 7076) and “inactive” in [9]. Also, in [3], the AC50 is 16.1 µM (active).

For `CC(C)CCCCCCOC(=O)C1CCCCC1C(=O)OCCCCCCC(C)C` (stereo unspecified), the result in experiment [1], in experiment [2], in experiment [3], in experiment [4], in experiment [5] and in experiment [7] was inactive. Moreover, the outcome in experiment [8] is “inactive”; with TIMP1, TIMP1 (gene 7076) it was “inactive”. For the same compound, the values for the concentration at half-maximal activity (AC50) in experiment [6] and in experiment [9] were 9.92 µM (active) and 0.00316 µM (active), respectively.

On to `c1ccc(C(O[C@@H]2CCCN(CCc3ccc4c(c3)OCO4)C2)c2ccccc2)cc1`, for which the AC50 in experiment [1] was 78.9 µM (active); in experiment [2], 67.8 µM (active); in [5], 86.5 µM (active); in [6], 79.3 µM (active); in [7], 77.1 µM (active); in experiment [8] it was 9.92 µM (active). Moreover, the half-maximal activity concentration (AC50) in experiment [9] is 85.9 µM (active). The outcome in experiment [3] is “inactive”; in [4], “inactive”; with TIMP1, TIMP1 (gene 7076), “inactive”.

The AC50 is the midpoint of the concentration-response curve, whichever way the signal moves.
